Reference: PubChem BioAssay
Entries with a potency or affinity are not part of this list. Records with an inconclusive call do not appear. Activity calls are given as the source filed them. Unless noted, how the calls were made is not given here.

Legend:
[1] = cytotoxicity in PAX8-dependent RMG-1 cells, dose response, cell-based, cherry-pick (AID 687029;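 active means signal drop whose fitted half-maximal concentration is at most twice the top valid dose, in every test run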;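 further: cells exposed to compound for 96 hours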)
[2] = cytotoxicity in IOSE-T80 ovarian epithelial cells, dose response, selectivity assay for PAX8 inhibitor project, cell-based, cherry-pick (AID 687032;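 active means fitted half-maximal concentration for viability loss no higher than twice the top valid dose, in every repeat run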;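 further: cells exposed to compound for 96 h before reading; 0% = neutral control wells and -100% = 2 µM mitoxantrone kill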)
[3] = inhibitors of CMV-promoter luciferase reporter, dose response, counter-screen for Pax8 inhibitor project, cell-based, HEK293, luminescence, dry powder (AID 743020;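 active means signal-lowering compounds whose fitted half-maximal concentration is at or below twice the top tested dose in every run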;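 further: HEK293 cells stably expressing the CMV luciferase reporter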)
[4] = non-specific cell cytotoxicity, dose response, cytotoxicity control for PAX8 inhibitor project, plate reader, dry powder samples (AID 743021)
[5] = IGROV1 ovarian cancer cell cytotoxicity, dose response, PAX8 inhibitor project, plate reader, dry powder samples (AID 743043);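 further: more negative means fewer viable cells or more cytotoxicity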
[6] = NIH:OVCAR-3 ovarian cancer cell cytotoxicity, dose response, PAX8 inhibitor project, plate reader, dry powder samples (AID 743044)
[7] = IOSE-T80 ovarian epithelial cell cytotoxicity, dose response, cytotoxicity control for PAX8 inhibitor project, plate reader, dry powder samples (AID 743045);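 further: 0% = neutral control median and -100% = positive control median; more negative values mean more cell killing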
[8] = A2780 ovarian cancer cell cytotoxicity, dose response, cytotoxicity control, plate reader, dry powder samples (AID 743046);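 further: 0% = neutral control wells and -100% = cytotoxic reference compound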
[9] = cytotoxicity in OVCAR8 ovarian cancer cells, dose response, PAX8 project, cell-based, plate reader, dry powder samples (AID 743197)
[10] = max activity: at 35 µM, active compounds read low unless noted

Measured: max activity

COc1ccc2c3c(n(C)c2c1)[C@H](CO)N(C(=O)Nc1ccc(F)cc1)CC31CCN(S(=O)(=O)c2cccc(C)c2)CC1
inactive: [1] | [2] | [3] | [4] | [5] | [6]; [10] -14.5% | [7]

COc1ccc(CN(C)C[C@@H]2OCCCC[C@@H](C)Oc3ccc(NC(=O)Nc4ccc(C(F)(F)F)cc4)cc3C(=O)N([C@@H](C)CO)C[C@H]2C)cc1
inactive: [1] | [2] | [3] | [4] | [5] | [6]; [10] -5.22% [at 16 µM, active compounds read low] | [7] | [8]

C[C@@H]1CN([C@H](C)CO)C(=O)c2cc(NC(=O)Nc3ccc(F)cc3)ccc2O[C@@H](C)CCCCO[C@H]1CN(C)S(=O)(=O)c1ccc(Cl)cc1
inactive: [1] | [2] | [3] | [4] | [5] | [6]; [10] -22.1% [at 16 µM, active compounds read low] | [7]

CN1c2ccc(C3=CCCCC3)cc2[C@H]2[C@H](CCN2C(=O)NC2CCCCC2)[C@@H]1CO
inactive: [1] | [2] | [3] | [4] | [5] | [6]; [10] 17.4% [at 0.56 µM, active compounds read low] | [7] | [8]

O=C(Nc1ccc(C(F)(F)F)cc1)N1C[C@@H]2N[C@H](C1)C2c1ccc(-c2cccc(F)c2)cc1 (some centres undefined)
inactive: [1] | [2] | [3] | [4] | [5] | [6]; NIH:OVCAR-3 ovarian cancer cell viability, at 8 µM, active compounds read low -9.78% | [6]; NIH:OVCAR-3 ovarian cancer cell viability, at 35 µM, active compounds read low -0.968% | [7] | [8] | [9]

COc1cccc(S(=O)(=O)N(C)C[C@H]2OCc3ccccc3-c3c(n(C)c4ccccc34)C(=O)N([C@H](C)CO)C[C@H]2C)c1
inactive: [1] | [2] | [3] | [4] | [5] | [6]; [10] 28.2% [at 2.1 µM, active compounds read low] | [7]

COc1ccc(CN(C)C[C@@H]2OCCCC[C@H](C)Oc3ccc(NC(=O)Nc4cccc5ccccc45)cc3C(=O)N([C@H](C)CO)C[C@H]2C)cc1
inactive: [1] | [2] | [3] | [4] | [5] | [6]; [10] -16.9% | [7] | [8]

C[C@H](CO)N1C[C@H](C)[C@@H](CN(C)Cc2ccc(Cl)c(Cl)c2)OCCCC[C@H](C)Oc2ccc(NS(=O)(=O)c3ccc(Cl)cc3)cc2C1=O
inactive: [1] | [2] | [3] | [4] | [5] | [6]; [10] -25.3% | [7]

CN1C(=O)c2cc(NC(=O)c3cccc(Cl)c3)ccc2OC[C@@H]2O[C@H](CC(=O)NC3CCCCC3)CC[C@@H]21
inactive: [1] | [2] | [3] | [4] | [5] | [6]; [10] -25.7% | [7]

O=C(C[C@@H]1CC[C@H]2[C@@H](COC[C@H](O)CN2C(=O)Nc2ccc(Cl)c(Cl)c2)O1)NCc1ccc(Cl)cc1
inactive: [1] | [2] | [3] | [4] | [5] | [6]; [10] -36.1% | [7]

C[C@@H]1CN([C@@H](C)CO)C(=O)c2cc(NC(=O)Nc3ccc(C(F)(F)F)cc3)ccc2O[C@@H](C)CCCCO[C@@H]1CN(C)Cc1ccc2c(c1)OCO2
inactive: [1] | [2] | [3] | [4] | [5] | [6]; [10] -5.57% [at 16 µM, active compounds read low] | [7]

O=C(CCCN1C(=O)/C(=C/c2ccccc2OC(F)F)SC1=S)Nc1cccnc1
inactive: [1] | [2] | [3] | [4]

C[C@H]1CN([C@@H](C)CO)C(=O)c2cc(NS(=O)(=O)c3ccc(Cl)cc3)ccc2O[C@H]1CN(C)Cc1ccc(Cl)c(Cl)c1
inactive: [1] | [2] | [3] | [4] | [5] | [6]; [10] -29.6% | [7] | [8]

Cn1nnnc1Sc1ncnc2scc(-c3cccc(C(F)(F)F)c3)c12
inactive: [1] | [2] | [3] | [4]

C[C@H](CO)N1C[C@H](C)[C@H](CN(C)S(=O)(=O)c2ccccc2)OCCCC[C@H](C)Oc2ccc(NS(=O)(=O)c3ccc(Cl)cc3)cc2C1=O
inactive: [1] | [2] | [3] | [4] | [5] | [6]; [10] -18.9% | [7]

COc1ccccc1C#Cc1ccc([C@@H]2[C@@H](C#N)N(C(=O)C3CCCCC3)[C@H]2CO)cc1
inactive: [1] | [2] | [3] | [4] | [5] | [6]; [10] 26.7% [at 30 µM, active compounds read low] | [6]; [10] | [7] | [8] | [9]

C[C@H]1CN([C@@H](C)CO)C(=O)Cc2cc(NC(=O)Nc3ccc4c(c3)OCO4)ccc2O[C@@H]1CN(C)CC1CCCCC1
inactive: [1] | [2] | [3] | [4] | [5] | [6]; [10] -10.1% | [7]

CCSc1nc(-c2ccccc2)nc(C(Cl)Cl)n1
inactive: [1] | [2] | [3] | [4]

Cc1ccc(S(=O)(=O)Nc2ccc3c(c2)C(=O)N([C@H](C)CO)C[C@@H](C)[C@H](CN(C)S(=O)(=O)c2ccccc2)OCCCC[C@H](C)O3)cc1
inactive: [1] | [2] | [3] | [4] | [5] | [6]; [10] -31.1% | [7]

COc1ccc(S(=O)(=O)Nc2ccc3c(c2)C(=O)N([C@H](C)CO)C[C@@H](C)[C@H](CN(C)S(=O)(=O)c2ccc(F)cc2)OCCCC[C@H](C)O3)cc1
inactive: [1] | [2] | [3] | [4] | [5] | [6]; [10] -24.5% | [7] | [8]

C[C@@H]1CCCCO[C@@H](CN(C)Cc2ccc(Cl)c(Cl)c2)[C@H](C)CN([C@H](C)CO)C(=O)c2cc(NC(=O)Nc3ccc(F)cc3)ccc2O1
inactive: [1] | [2] | [3] | [4] | [5] | [6]; [10] -37% | [7] | [8]

C[C@H](CO)N1C[C@H](C)[C@@H](CN(C)Cc2ccc(Cl)c(Cl)c2)OCCCC[C@H](C)Oc2ccc(NS(=O)(=O)c3ccc(F)cc3)cc2C1=O
inactive: [1] | [2] | [3] | [4] | [5] | [6]; [10] -28.3% | [7]

O=C(C[C@@H]1C[C@@H]2c3cc(NS(=O)(=O)c4ccc(F)cc4)ccc3O[C@@H]2[C@@H](CO)O1)NCc1ccc(-c2ccccc2)cc1
inactive: [1] | [2] | [3] | [4] | [5] | [6]; [10] -23.3% [at 16 µM, active compounds read low] | [7]

COc1ccc(C(=O)c2cc([N+](=O)[O-])ccc2N2CCOCC2)cc1
inactive: [1] | [2] | [3] | [4]

COc1ccc2c(c1)C(C)=CC(C)(C)N2S(=O)(=O)c1ccc(Br)cc1
inactive: [1] | [2] | [3] | [4] | [5]

C[C@@H]1CCCCO[C@@H](CN(C)Cc2ccccc2)[C@@H](C)CN([C@@H](C)CO)C(=O)c2cc(NS(=O)(=O)c3ccc(Cl)cc3)ccc2O1
inactive: [1] | [2] | [3] | [4] | [5] | [6]; [10] 29.1% [at 0.26 µM, active compounds read low] | [7]

C[C@@H]1CCCCO[C@@H](CN(C)C(=O)Nc2ccc(C(F)(F)F)cc2)[C@H](C)CN([C@H](C)CO)C(=O)c2cc(NS(=O)(=O)c3ccccc3)ccc2O1
inactive: [1] | [2] | [3] | [4] | [5] | [6]; [10] 50.6% [at 8 µM, active compounds read low] | [7] | [8]

CC(=O)c1cccc(-c2csc3ncnc(Sc4nnnn4C)c23)c1
inactive: [1] | [2] | [3] | [4]

O=C(C[C@H]1CC[C@@H]2[C@H](COC[C@@H](O)CN2S(=O)(=O)c2cccc(Cl)c2)O1)Nc1ccc(-c2ccccc2)cc1
inactive: [1] | [2] | [3] | [4] | [5] | [6]; [10] -18.4% | [7] | [8]

C[C@@H]1CCCCO[C@H](CN(C)Cc2ccc(C(F)(F)F)cc2)[C@@H](C)CN([C@@H](C)CO)C(=O)c2cc(NS(=O)(=O)c3ccc(Cl)cc3)ccc2O1
inactive: [1] | [2] | [3] | [4] | [5] | [6]; [10] -151% | [7]

COc1ccc(-c2ccc3c(c2)[C@@H]2[C@@H](CCN2C(=O)NC2CCCCC2)[C@@H](CO)N3C)cc1
inactive: [1] | [2] | [3] | [4] | [5] | [6]; [10] -44.1% [at 9 µM, active compounds read low] | [7]

COc1ccc(NC(=O)Nc2ccc3c(c2)C(=O)N([C@H](C)CO)C[C@@H](C)[C@@H](CN(C)C(=O)Cc2ccccc2)OCCCC[C@H](C)O3)cc1
inactive: [1] | [2] | [3] | [4] | [5] | [6]; [10] -34.5% | [7]

C[C@@H]1CCCCO[C@H](CN(C)Cc2ccc3c(c2)OCO3)[C@@H](C)CN([C@@H](C)CO)C(=O)c2cc(NS(=O)(=O)c3ccc(Cl)cc3)ccc2O1
inactive: [1] | [2] | [3] | [4] | [5] | [6]; [10] -40.7% [at 16 µM, active compounds read low] | [7] | [8]

Cc1ccccc1-c1ccc2c(c1)O[C@H](CN(C)C(=O)Nc1ccc(C(F)(F)F)cc1)[C@H](C)CN([C@H](C)CO)S2(=O)=O
inactive: [1] | [2] | [3] | [4] | [5] | [6]; [10] -27.3% | [7]

C[C@H](CO)N1C[C@H](C)[C@H](CN(C)Cc2ccc(C(F)(F)F)cc2)OCCCC[C@H](C)Oc2ccc(NC(=O)c3ccccc3)cc2C1=O
inactive: [1] | [2] | [3] | [4] | [5] | [6]; [10] -59.7% | [7] | [8]
